Experimental data from the supplement of paper PMC7156485.
Several values for one entry are separate records, joined by “and”; a condition that tells them apart may be missing. Identical values can stand only once. ± gives the standard deviation of the averaged measurements.

Assays:
Settings in all cases: concentration: 10 µM; 24 h
[1] = system: HCC1569; test: cell number relative to DMSO (% of DMSO); higher = more cells (less growth inhibition / toxicity)
In short: (§1)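 In 384-well plates holding 800 HCC1569 or TDF cells per well in RPMI with 10% FBS, compounds were tested at 10 µM for 24 h at 37 °C in triplicate. Fixation used 3.7% formaldehyde. Staining used a rabbit anti-H1.0 antibody with an AlexaFluor 647 secondary, plus DAPI. Each value, H1.0 nuclear intensity or cell number, is a median of replicates shown as percent of the plate control, and HCC1569 values were smoothed for positional effects.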

[2] = system: TDF; test: as above
In short: as §1

[3] = system: TDF; test: H1.0 immunofluorescence intensity relative to DMSO (% of DMSO); higher = stronger H1.0 induction, active = 120 or more
In short: as §1

[4] = system: HCC1569; test: H1.0 immunofluorescence intensity relative to DMSO (% of DMSO); higher = stronger H1.0 induction, active = 140 or more
In short: as §1
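Throughout, for H1.0 immunofluorescence intensity relative to DMSO: TDF is a line of transformed human dermal fibroblasts of mesenchymal origin.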
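Throughout, for cell number relative to DMSO: TDF denotes transformed human dermal fibroblasts of mesenchymal origin.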

Structure (SMILES)	cell number [1]	cell number [2]	H1.0 immunofluorescence intensity [3]	H1.0 immunofluorescence intensity [4]
CCN(CC)C(=O)c1ccc(Nc2nc(OCC3CCCCC3)c3[nH]cnc3n2)cc1 [Cdk2 Inhibitor IV,                 NU6140]	73.4	51.1	98.1 (inactive)	158 (active)
O=C1C=CC(=C2NC(c3ccncc3)=C(c3ccc(F)cc3)N2)C=C1	79.5 and 79.7	95.1 and 96.9	97.7 (inactive) and 97.1 (inactive)	125 (inactive) and 124 (inactive)
Nc1nc(Cl)nc2c1ncn2C1OC(COP(=O)([O-])OP(=O)([O-])OP(=O)([O-])[O-])C(O)C1O.[Na+].[Na+].[Na+].[Na+] (stereo unspecified) [2-Chloroadenosine triphosphate tetrasodium]	102	99	89.5 (inactive)	83.9 (inactive)
Cl.Cl.Cl.NCCCCNCCCN [Spermidine trihydrochloride]	99.7	97.2	102 (inactive)	82 (inactive)
Cc1cc(C(C)Nc2ccccc2)c2nc(N3CCOCC3)cc(=O)n2c1 (stereo unspecified)	80.7	109	92.5 (inactive)	136 (inactive)
COc1ccc(CCNCC(O)c2ccc(O)cc2)cc1OC (stereo not drawn) [R(-)-Denopamine]	100	103	93.5 (inactive)	105 (inactive)
Cc1ccccc1C(OCCN(C)C)c1ccccc1.Cl (stereo unspecified) [Orphenadrine hydrochloride]	100	111	96.6 (inactive)	97 (inactive)
Oc1cc(O)cc(C=Cc2ccc(O)c(O)c2)c1 [Piceatannol]	90.4 ± 5.3	93.7 ± 4.5	97.2 (inactive)	114 (inactive)
CCCCCCCCC(=O)NCc1cc(OC)c(O)cc1I [N-(4-hydroxy-2-iodo-5-methoxybenzyl)nonanamide]	96.2	98.9	93.2 (inactive)	116 (inactive)
CC(=O)NNC(=O)N1Cc2ccccc2Oc2ccc(Cl)cc21	101	114	91 (inactive)	103 (inactive)
CNS(=O)(=O)Cc1ccc2[nH]cc(CCN(C)C)c2c1.O=C(O)CCC(=O)O [Sumatriptan Succinate]	98	106	90.9 (inactive)	114 (inactive)
Cc1cnc(NC(=O)C2=C(O)c3ccccc3S(=O)(=O)N2C)s1 [Meloxicam]	103	105	96.1 (inactive)	104 (inactive)
CC12CCC(=O)C=C1CCC1C2C(O)CC2(C)C1CCC2(O)C(=O)COC(=O)CCC(=O)[O-].[Na+] (stereo unspecified) [Hydrocortisone 21-hemisuccinate sodium]	99.5	99.5	82.6 (inactive)	125 (inactive)
Cc1c(O)cc2c(c1C)OC(C)(CCCC(C)CCCC(C)CCCC(C)C)CC2 [D-γ-Tocopherol]	100	98.7	98.5 (inactive)	102 (inactive)
CC=CCC=CCCC(=O)C1OC1C(N)=O (stereo unspecified) [Cerulenin]	92.6	91.5	97.8 (inactive)	111 (inactive)
CN1CCCC1c1cccnc1.Cc1ccc(C(=O)OC(C(=O)O)C(OC(=O)c2ccc(C)cc2)C(=O)O)cc1 (stereo not drawn) [(+)-Nicotine (+)-di-p-toluoyl tartrate]	102	109	88.1 (inactive)	99.5 (inactive)
COc1cc2ncc(-c3ccccc3)nc2cc1OC	100	94.5	94 (inactive)	107 (inactive)
O=C1NC(=O)C(c2c[nH]c3ccccc23)=C1c1c[nH]c2ccccc12 [Bisindolylmaleimide IV]	91.2	119	94.7 (inactive)	136 (inactive)
Oc1ccccc1O [Pyrocatechol]	73.6	87.2	93.7 (inactive)	117 (inactive)
O=C1NC(=O)C(=Cc2ccc(-c3ccc(F)cc3O)o2)S1	97.3	104	95.1 (inactive)	97.7 (inactive)
O=c1cc(-c2ccccc2)[nH]c2nc(Cl)ccc12 [7-Chloro-4-hydroxy-2-phenyl-1,8-naphthyridine]	76.7	20.4	141 (active)	116 (inactive)
CC(=O)OC1C(=O)C2(C)C(O)CC3OCC3(OC(C)=O)C2C(OC(=O)c2ccccc2)C2(O)CC(OC(=O)C(O)C(NC(=O)c3ccccc3)c3ccccc3)C(C)=C1C2(C)C (stereo unspecified) [Taxol]	60.2 ± 4.1	10.1 ± 1.7	174 (active)	132 (inactive)
CC(C)[N+]1(C)C2CCC1CC(OC(=O)C(CO)c1ccccc1)C2.[Br-] (stereo unspecified) [Ipratropium.Br]	102	98	91.5 (inactive)	110 (inactive)
Cl.O=C(O)C1=CCNCC1 [Isoguvacine hydrochloride]	106	108	106 (inactive)	98.2 (inactive)
OCCN(CCO)c1nc(N2CCCCC2)c2nc(N(CCO)CCO)nc(N3CCCCC3)c2n1 [Dipyridamole]	94.2 ± 1.5	104 ± 7.8	85.7 (inactive)	98.9 (inactive)

Structure (SMILES)	cell number [1]	cell number [2]	H1.0 immunofluorescence intensity [3]	H1.0 immunofluorescence intensity [4]
Cc1ccc(OCCSc2ncccn2)c(Br)c1 [2-{[2-(2-bromo-4-methylphenoxy)ethyl]sulfanyl}pyrimidine]	100	105	94 (inactive)	107 (inactive)
C#CC(N)CCC(=O)O (stereo unspecified) [gamma-Acetylinic GABA]	103	99.9	93.2 (inactive)	84.4 (inactive)
CCCCCCCCC=CCCCCCCCC(N)=O [9,10-Octadecenoamide]	98.5	103	94.7 (inactive)	102 (inactive)
Cl.Fc1ccc(C(OCCCc2cnc[nH]2)c2ccc(F)cc2)cc1	99.8	108	88.3 (inactive)	99.8 (inactive)
CC(=O)OCC1=C(C(=O)[O-])N2C(=O)C(NC(=O)CSc3ccncc3)C2SC1.[Na+] (stereo unspecified) [Cephapirin sodium]	101	103	93.8 (inactive)	84.4 (inactive)
CCCCCCCCCCCC1=C(O)C(=O)C=C(O)C1=O [Embelin]	98.8	97.1	97.6 (inactive)	87.3 (inactive)
NC(=O)c1ccc(-c2nc(-c3ccc4c(c3)OCCO4)c(-c3ccccn3)[nH]2)cc1	97.4	108	94.2 (inactive)	122 (inactive)
NCCCCCC(=O)O [6-Aminohexanoic acid]	101	116	106 (inactive)	102 (inactive)
O=C(O)c1ccc(O)c(O)c1 [Protocatechuic acid]	100	106	91.4 (inactive)	91.3 (inactive)
COc1cc2ncnc(Nc3cccc(Cl)c3)c2cc1OC [Tyrphostin AG 1478]	92.8	94.6	96.2 (inactive)	119 (inactive)
O=C1[N-]C(=O)C(c2ccccc2)(c2ccccc2)N1.[Na+] [Phenytoin sodium]	99.9	111	99.8 (inactive)	103 (inactive)
CCCCCC(O)C=CC=CCC=CCCCC(=O)O (stereo unspecified)	100	90.9	97 (inactive)	97.1 (inactive)
COc1cc2nc(N3CCN(C(=O)c4ccco4)CC3)nc(N)c2cc1OC.Cl [Prazosin hydrochloride]	91.9	99.8	93.6 (inactive)	106 (inactive)
Br.C=CCN1CCc2c(cc(O)c(O)c2Cl)C(c2ccccc2)C1 (racemic)	94.1	79.4	96.2 (inactive)	107 (inactive)
Cl.Clc1cccc(Cl)c1NC1=NCCN1 [Clonidine.HCl]	103	100	84.7 (inactive)	101 (inactive)
O[C@@H]1[C@@H](O)[C@H](OC/C=C/c2ccccc2)O[C@H](CO[C@@H]2OC[C@H](O)[C@H](O)[C@H]2O)[C@H]1O	97	103	100 (inactive)	90.3 (inactive)
COc1cc2ncnc(Nc3ccc(Oc4ccccc4)cc3)c2cc1OC [Src Kinase Inhibitor I]	88.6	94.7	106 (inactive)	147 (active)
CCC1OC(=O)C(C)C(OC2CC(C)(OC)C(O)C(C)O2)C(C)C(OC2OC(C)CC(N(C)C)C2O)C(C)(O)CC(C)C(=NOCOCCOC)C(C)C(O)C1(C)O (stereo unspecified) [Roxithromycin]	106	98.4	95.2 (inactive)	92.1 (inactive)
Nc1c2c(nc3ccccc13)CCCC2O.O=C(O)C=CC(=O)O (stereo unspecified) [Hydroxytacrine]	106	101	91.5 (inactive)	101 (inactive)
CCCOc1ccccc1-c1nc2[nH][nH]nc-2c(=O)n1 [Zaprinast]	100.3 ± 0.47	113 ± 8.6	99.1 (inactive)	104 (inactive)
COc1ccc2c(c1OC)N=C(NC(=O)c1cccnc1)N1CCN=C21	99.8	93.2	94.1 (inactive)	101 (inactive)
N#Cc1c(N(CC(=O)[O-])CC(=O)[O-])sc(C(=O)[O-])c1CC(=O)[O-].[Sr+2].[Sr+2]	100	109	86.6 (inactive)	105 (inactive)
O=C(c1ccc(C(=O)N2CCC(N3CCCC3)CC2)c(Nc2ccccc2)c1)N1CCC(N2CCCC2)CC1	99.8	104	86.5 (inactive)	102 (inactive)
CCC(=O)Nc1ccc2ncnc(Nc3cccc(Br)c3)c2c1	89.4	105	93.1 (inactive)	128 (inactive)
